Consider ten compounds from PubChem BioAssay (Tox21).

Inconclusive results are not listed. Calls of active or inactive are those of the source. Unless noted, calls come from the whole dose curve.

Experiment [1] can be described thus: qHTS assay to identify small molecule agonists of the sonic hedgehog signaling (Shh) pathway (AID 1259368).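 Note: NIH/3T3-derived 3T3Gli1-Luc cells carrying a stable Gli1-driven firefly luciferase reporter; series mostly up to about 92 µM; nearly all actives have a fitted effect of over 15% in size.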 Put shortly: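 NIH/3T3-derived 3T3Gli1-Luc cells with stably integrated Gli1-driven firefly luciferase, 2,000 cells/well, compounds added after 4 hr. Incubated 24 hr at 37C, 5% CO2; luminescence read after 30 min with luciferase reagent at room temperature.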
On the technique in general: Quantitative high-throughput screening tests each substance at several concentrations.

Experiment [2] is described as follows: qHTS assay to identify small molecule antagonists of the sonic hedgehog signaling (Shh) pathway (AID 1259369). Note: nearly all actives have a fitted effect of over 45% in size. Note: potency is the fitted concentration of half-maximal effect. A digest of the protocol: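 NIH/3T3-derived Gli1-Luc reporter cells plated 4 h, dosed with compound, then stimulated with conditioned medium for 24 h at 37 C. Firefly luciferase luminescence read after 30 min with detection reagent at room temperature.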

Experiment [3] can be described thus: qHTS assay to identify small molecule agonists of the androgen receptor (AR) signaling pathway in the presence of an antagonist - cell viability counter screen (AID 1259379; active = well fitted curve in the direction sought with a large enough effect in the repeat runs; an effect the other way counts as inactive or inconclusive; note: nearly all actives have a fitted effect of over 25% in size; note: potency is the fitted concentration of half-maximal effect). A digest of the protocol: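 MDA-kb2 cells (MMTV-luciferase, AR/GR), 3,000/well, 5 h attachment, then 3.0 µM nilutamide (final) and compounds at 15 concentrations. Viability by CellTiter-Fluor fluorescence after 16 h at 37 °C, 0% CO2, in the reporter wells.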

Experiment [4] in a line: qHTS assay to identify small molecule agonists of the estrogen receptor beta (ER-beta) signaling pathway - cell viability counter screen (AID 1259380; active = well fitted curve in the direction sought with a large enough effect in the repeat runs; an effect the other way counts as inactive or inconclusive; note: nearly all actives have a fitted effect of over 30% in size). Put shortly:
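ER-beta-UAS-bla HEK293T cells in medium with 2% charcoal-stripped FBS, pre-incubated 6 hr, then treated 16 hr at 37C. Cytotoxicity read in the same wells by CellTiter-Glo luminescence after 30 min at room temperature.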

Experiment [5] in a line: qHTS assay to identify small molecule antagonists of the estrogen receptor beta (ER-beta) signaling pathway - cell viability counter screen (AID 1259382; active = well fitted curve in the direction sought with a large enough effect in the repeat runs; an effect the other way counts as inactive or inconclusive;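 note: HEK293T cells carrying ER-beta-UAS-bla reporter stimulated with estradiol; series mostly up to about 92 µM; nearly all actives have a fitted effect of over 55% in size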). Put shortly: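 ER-beta-UAS-bla HEK293T cells in 2% charcoal-stripped FBS medium, treated with compound plus 1 nM 17-beta-estradiol for 16 h at 37C. Viability read by CellTiter-Glo luminescence after 30 min at room temperature in the same wells.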

The target in experiment [6] is Estrogen receptor (Homo sapiens) (UniProt P03372). In words: qHTS assay to identify small molecule agonists of the estrogen receptor alpha (ER-alpha) signaling pathway in the presence of an antagonist (AID 1259383). Note: top concentration of the series differs between compounds; nearly all actives have a fitted effect of over 15% in size. Put shortly: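 VM7Luc4E2 cells express endogenous full-length ER-alpha with an ERE-luciferase reporter and were hormone-deprived for 5 days. Compounds at 15 concentrations were added with 10.0nM ICI-182,780 for 22hr at 37C. Luminescence was read with ONE-Glo.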

In experiment [7] the target is Estrogen receptor beta (Homo sapiens) (UniProt Q92731). The experiment in a line: qHTS assay to identify small molecule antagonists of the estrogen receptor beta (ER-beta) signaling pathway (AID 1259378; active = well fitted inhibition curve with a large enough effect in the signal ratio in the repeat runs, not every such curve was filed as active; the % refers to the signal ratio). Put shortly: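 Antagonist mode: compounds added to beta-lactamase reporter HEK293T ER-beta-UAS cells stimulated with E2 (1nM final), 16 hr at 37C. LiveBLAzer B/G FRET substrate, 2 hours room temperature, fluorescence read-out.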

The nature of experiment [8]: qHTS assay to identify small molecule agonists or antagonists of the thyroid stimulating hormone receptor (TSHR) signaling pathway - wild type cell line counter screen (AID 1259384). A digest of the protocol: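 Counter screen in untransfected Hek293: compounds (15-point titration, triplicate) plus phosphodiesterase inhibitor Ro20-1724 added after 18 h plating; 30 min RT. Intracellular cAMP via competitive d2/cryptate immunoassay, 1 h incubation.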

For experiment [9], the target named is Androgen receptor (Homo sapiens) (UniProt P10275). In words: qHTS assay to identify small molecule agonists of the androgen receptor (AR) signaling pathway in the presence of an antagonist (AID 1259381). Note: nearly all actives have a fitted effect of over 15% in size. Put shortly:
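MDA-kb2 cells carrying MMTV-luciferase (AR/GR responsive), 3,000 cells/well, co-treated with 3.0 uM nilutamide final. Compounds at 15 concentrations, 16 hr at 37C without CO2. Luciferase luminescence read after 30 min with ONE-Glo.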

Sequence of Estrogen receptor beta (Homo sapiens) (Q92731 whole entry, looked up): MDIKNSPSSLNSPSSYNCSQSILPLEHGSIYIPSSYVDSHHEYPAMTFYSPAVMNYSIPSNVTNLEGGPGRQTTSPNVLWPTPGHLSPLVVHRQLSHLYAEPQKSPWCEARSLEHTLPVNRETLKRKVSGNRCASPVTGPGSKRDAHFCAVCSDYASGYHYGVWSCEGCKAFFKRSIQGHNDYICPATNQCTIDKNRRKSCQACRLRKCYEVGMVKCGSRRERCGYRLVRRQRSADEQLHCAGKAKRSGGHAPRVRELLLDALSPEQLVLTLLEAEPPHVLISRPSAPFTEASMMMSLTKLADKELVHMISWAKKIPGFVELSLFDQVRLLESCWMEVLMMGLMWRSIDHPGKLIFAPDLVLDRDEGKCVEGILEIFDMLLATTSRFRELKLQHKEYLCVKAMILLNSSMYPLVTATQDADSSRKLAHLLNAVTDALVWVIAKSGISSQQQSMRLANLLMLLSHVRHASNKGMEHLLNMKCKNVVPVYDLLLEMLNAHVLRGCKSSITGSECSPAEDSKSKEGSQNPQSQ
Sequence of Estrogen receptor (Homo sapiens) (P03372 whole entry, looked up): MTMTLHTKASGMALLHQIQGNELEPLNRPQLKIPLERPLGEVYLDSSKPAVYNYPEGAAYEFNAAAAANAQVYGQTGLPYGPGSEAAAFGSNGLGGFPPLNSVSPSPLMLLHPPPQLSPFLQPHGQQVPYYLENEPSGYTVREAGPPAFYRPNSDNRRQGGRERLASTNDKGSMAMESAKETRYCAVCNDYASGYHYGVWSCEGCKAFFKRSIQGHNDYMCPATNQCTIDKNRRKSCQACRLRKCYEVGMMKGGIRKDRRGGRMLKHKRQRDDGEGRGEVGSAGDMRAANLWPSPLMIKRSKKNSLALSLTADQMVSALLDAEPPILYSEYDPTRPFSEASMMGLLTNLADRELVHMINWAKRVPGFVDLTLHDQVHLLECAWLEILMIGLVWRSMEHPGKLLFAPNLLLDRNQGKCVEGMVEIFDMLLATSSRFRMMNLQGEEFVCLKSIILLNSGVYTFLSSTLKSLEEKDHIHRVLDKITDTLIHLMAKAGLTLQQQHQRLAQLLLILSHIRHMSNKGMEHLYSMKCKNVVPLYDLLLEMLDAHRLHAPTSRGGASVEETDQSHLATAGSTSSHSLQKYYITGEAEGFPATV
Sequence of Androgen receptor (Homo sapiens) (P10275 whole entry, looked up): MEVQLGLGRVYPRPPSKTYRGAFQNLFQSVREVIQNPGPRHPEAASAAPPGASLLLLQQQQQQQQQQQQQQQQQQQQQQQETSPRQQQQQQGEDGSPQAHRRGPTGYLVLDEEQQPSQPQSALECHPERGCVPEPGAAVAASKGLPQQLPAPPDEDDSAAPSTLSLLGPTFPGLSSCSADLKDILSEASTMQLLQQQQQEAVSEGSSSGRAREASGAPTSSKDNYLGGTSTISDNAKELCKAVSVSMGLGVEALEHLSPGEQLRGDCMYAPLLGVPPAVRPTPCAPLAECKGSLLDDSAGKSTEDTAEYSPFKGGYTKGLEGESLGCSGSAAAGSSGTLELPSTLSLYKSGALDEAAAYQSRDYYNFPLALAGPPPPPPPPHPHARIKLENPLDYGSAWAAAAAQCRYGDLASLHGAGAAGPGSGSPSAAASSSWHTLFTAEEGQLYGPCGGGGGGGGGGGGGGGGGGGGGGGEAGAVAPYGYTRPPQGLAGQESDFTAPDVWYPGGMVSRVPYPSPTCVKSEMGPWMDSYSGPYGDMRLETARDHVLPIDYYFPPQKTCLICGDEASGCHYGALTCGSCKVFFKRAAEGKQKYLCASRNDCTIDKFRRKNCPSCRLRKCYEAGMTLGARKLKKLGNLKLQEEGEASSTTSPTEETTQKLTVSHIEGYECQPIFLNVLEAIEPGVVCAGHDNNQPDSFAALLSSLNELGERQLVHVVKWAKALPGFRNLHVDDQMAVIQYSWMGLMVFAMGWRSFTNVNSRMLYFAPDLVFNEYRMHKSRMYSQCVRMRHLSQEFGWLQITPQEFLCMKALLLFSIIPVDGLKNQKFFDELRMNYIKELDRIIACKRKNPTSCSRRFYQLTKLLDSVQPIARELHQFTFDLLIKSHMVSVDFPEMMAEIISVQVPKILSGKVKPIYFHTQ

Consider `Nc1ccc(C(=O)Oc2ccccc2)c(O)c1`, for which the Potency result in experiment [1], in experiment [2], in experiment [3], in [4], in [5] and in experiment [6] was “inactive” each time.

For `Nc1nc(Cl)nc2c1ncn2[C@H]1C[C@H](O)[C@@H](CO)O1`, the Potency entry in [1], in [3], in experiment [4] and in experiment [5] was “inactive” in each case. In addition, the Potency in [2] is 0.383 µM (active).

Turning to `CC(C)(C)c1ccc(CCC=O)cc1`, the Potency entry in experiment [1], in experiment [2], in experiment [7], in experiment [3], in [5] and in [6] was “inactive” in each case. In experiment [8], the result was inactive.

For `COc1cccc([C@H](O)C2CCN(CCc3ccc(F)cc3)CC2)c1OC`, the Potency entry in experiment [1], in experiment [7], in experiment [5] and in [6] was “inactive” throughout. In [2], the Potency is 54.5 µM (active). The outcome in [8] was inactive.

For the compound `C[C@H](CN1CCCC1)C(=O)c1ccc(C(F)(F)F)cc1`, the Potency entry in experiment [1], in experiment [2], in [7], in experiment [3] and in [5] was “inactive” in each case.

For the compound `O=C1c2ccccc2C(=O)C1c1ccc2cc(S(=O)(=O)O)cc(S(=O)(=O)O)c2n1`, the Potency entry in experiment [1], in [2], in experiment [7] and in experiment [6] was “inactive” in each case. For the same compound, the Potency in [3] is 29.5 µM (active).

`CC(C)(C)N`: the Potency entry in experiment [1], in [2], in experiment [3], in experiment [4], in experiment [5] and in experiment [6] was “inactive” in each case. Also, the result in [8] was inactive.

Turning to `O=c1[nH][nH]c2ccccc12`, the Potency result in experiment [1], in experiment [2], in [7], in experiment [3], in experiment [9] and in [6] was “inactive” each time. Also, in experiment [8], the call was inactive.

As for `CCCCOC(=O)CC#N`, the Potency result in [1], in experiment [3], in [4], in [5] and in [6] was “inactive” throughout. Besides, the Potency in experiment [2] was 32.1 µM (active). For the same compound, the outcome in experiment [8] was inactive.

In the case of `Cc1ccc(NC=O)c(C)c1`, the Potency entry in experiment [1], in experiment [2], in [3], in experiment [4], in experiment [5] and in experiment [6] was “inactive” each time. Further, in [8], the outcome was inactive.
